# Rows were chosen to be rich in hits. Some 11% of all compounds tested hit in one or more screens of this group.
# MCF10A rereplic = A quantitative high throughput screen for small molecules that induce DNA re-replication in MCF 10a normal breast cells | AID 624296, 2012 | 350,000 compounds, 2.9% hits | MCF 10A DNA re-replication, Hoechst nuclear intensity, 48 h | Potency, µM (highest dose often 46.1 µM), inactives show top-dose activity, positive = re-replication, usual class: activators; note: potency is the fitted concentration of half-maximal effect; % of control where 0% means no effect; nearly all actives have a fitted effect of over 50% in size
# SW480 rereplic = A quantitative high throughput screen for small molecules that induce DNA re-replication in SW480 colon adenocarcinoma cells. SW480 DNA re-replication, Hoechst DNA content imaging, 48 h. Potency, µM (highest dose often 46.1 µM), for inactives: at the highest dose re-replication activation, hits mostly activators. 340,000 compounds, 1.8% hits. AID 624297, 2012; note: potency is the fitted concentration of half-maximal effect; % of control where 0% means no effect; nearly all actives have a fitted effect of over 55% in size
#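 Treated cells incubate 48 hr (37 C, 5% CO2), are stained 40 min with Hoechst, and nuclear fluorescence is enumerated; a rise in nuclei with high DNA signal marks re-replication.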
# RORg inh = qHTS for inhibitors of ROR gamma transcriptional activity | Nuclear receptor ROR-gamma (Mus musculus), P51450 | Drosophila S2 Gal4-RORgamma UAS-luciferase reporter, 20 h | Potency, µM (top dose mostly 53.6 µM), without a hit: top-dose activity change, negative = inhibition, actives largely listed as inhibitors | 310,000 compounds, 5.4% hits; note: potency is the fitted concentration of half-maximal effect; % is set by controls: 0 for no effect and ±100 for the full control effect; nearly all actives have a fitted effect of over 60% in size
# Target sequence (P51450 whole entry, looked up, the tested form may be a part): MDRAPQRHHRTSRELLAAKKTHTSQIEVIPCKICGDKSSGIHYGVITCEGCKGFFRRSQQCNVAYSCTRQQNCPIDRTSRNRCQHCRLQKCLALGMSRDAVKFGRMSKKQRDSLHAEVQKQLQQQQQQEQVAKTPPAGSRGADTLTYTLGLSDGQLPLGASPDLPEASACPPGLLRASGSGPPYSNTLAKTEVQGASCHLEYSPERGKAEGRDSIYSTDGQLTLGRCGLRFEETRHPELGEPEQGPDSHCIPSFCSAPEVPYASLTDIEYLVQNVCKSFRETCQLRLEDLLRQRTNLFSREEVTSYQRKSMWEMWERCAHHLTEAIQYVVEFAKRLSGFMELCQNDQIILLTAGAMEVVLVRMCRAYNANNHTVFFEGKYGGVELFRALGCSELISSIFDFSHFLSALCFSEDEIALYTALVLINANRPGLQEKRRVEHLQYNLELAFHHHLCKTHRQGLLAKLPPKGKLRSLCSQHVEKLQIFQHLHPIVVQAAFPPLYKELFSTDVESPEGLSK
#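 Drosophila Schneider cells stably carrying a metallothionein-driven Gal4 DBD–ROR gamma fusion and a UAS-Photinus luciferase reporter were exposed to compound for 1 hr, then induced with copper sulfate (700 uM final) for 20 hr at ambient temperature before luminescence reading.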
# IL-1B inflam inh = qHTS for Inhibitors of Inflammasome Signaling: IL-1-beta AlphaLISA Primary Screen; THP-1 LPS/ATP IL-1B secretion, AlphaLISA, 16 h; stronger effect = lower value; activity change, % at 57.5 µM; 360,000 compounds, 4.7% hits; AID 743279, 2014; in the data active = activity change below about -50%; inconclusive = mostly about -30% to -49%; note: % is set by controls: 0 for no effect and ±100 for the full control effect
#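 THP-1 cells pretreated 1 hr with compounds (up to 57.5 uM final), then stimulated with LPS (250 ng/mL final) plus ATP (1.25 mM final); secreted IL-1B measured by AlphaLISA after 16 hr, decreased signal indicating inhibition.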
# VP16 counter = VP16 counterscreen qHTS for inhibitors of ROR gamma transcriptional activity; 310,000 compounds, 3.5% hits; Drosophila S2 Gal4-VP16 UAS-luciferase, luminescence, 20 h; Potency, µM (series often up to 53.6 µM), for the others: at the top dose activity, negative = inhibition, hits mostly inhibitors;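 note: Gal4-VP16 expression switched on by copper sulfate through the metallothionein promoter; potency is the fitted concentration of half-maximal effect; % is set by controls: 0 for no effect and ±100 for the full control effect; nearly all actives have a fitted effect of over 50% in size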
# Active calls of the source: *; ? = inconclusive; nt = no result shown; ! = not active in a repeat; [ ] = another dose, or the depositor's remark. Unless noted, calls come from the whole dose curve; as a rule, active = well fitted curve in the direction sought with a large enough effect; inconclusive = small, poorly fitted or top-dose-only effect, or another doubt; inactive = no such curve, though single readings can be large; an effect the other way counts as inactive or inconclusive.
SMILES,MCF10A rereplic,SW480 rereplic,RORg inh,IL-1B inflam inh,VP16 counter
COc1ccccc1C(=O)Nc1ccc(C(=O)c2ccccc2)cc1,0%,7%,39%,-30,-9%[10 µM]
COc1ccc(C(=O)N/N=C/c2ccc(OC(=O)c3ccccc3)cc2)cc1,-7%,-8%,-23%,-8,-6%
Cc1cccc(NC(=O)CN2C(=O)NC3(CCCCCCC3)C2=O)c1C,-2%,-5%,nt,6,nt
O=C(NCCC1=CCCCC1)c1ccc(Br)o1,0%,-9%,0%,5,14%
Cc1ccc(NC(=O)CSc2nc(=O)n(CCCN3CCOCC3)c3c2CCCC3)cc1F,?,9%,nt,-85*,nt
CCOC(=O)CNC(=S)N(Cc1ccccc1)Cc1ccccc1F,1%,-20%,-2%,-56*,25%
CC(C)CC1C(=O)N(Cc2cn(CCC3OCCO3)nn2)CCS(=O)(=O)N1Cc1ccc(-c2ccc(Cl)c(Cl)c2)cc1 (configuration not stated),nt,nt,nt,-26,nt
COc1ccc(NC(=S)NC(=O)c2cccnc2)cc1,-1%,4%,11µM*,25,?
O=[N+]([O-])c1ccc(OCc2n[nH]c(=S)n2-c2ccccc2)cc1,?,-7%,0.32µM*,15,?
Cc1c(CN(C)C)c2c(n1Cc1ccccc1)C(=O)c1ccccc1-2,4%,0%,-31%,-63*,5%
c1ccc2c(c1)Cc1cc3ccccc3nc1-2,3%,-2%,11µM*!,13,?
O=C1c2ccccc2NC(c2ccc(Cl)cc2Cl)N1O (configuration not stated),?,?,3.5µM*,57,10µM*
O=C(c1ccccc1)c1coc2ccc(O)c(Cl)c12,-5%,6%,-3%,-12,1%
COC(=O)c1sccc1NC(=O)Nc1cc(C)ccc1OC,4%,1%,15%,-8,7%
CCOC(=O)CNC(=S)N(Cc1ccccc1)Cc1cccs1,-2%,-7%,-19%,-5,1%
CCN1C(=O)[C@H]2[C@H]3[C@H](O)[C@H](O)C/C(=N/NC(=O)OCc4ccccc4)[C@H]3CC[C@@H]2C1=O,nt,nt,5%[10 µM],nt,-8%[10 µM]
CNc1ccc(Br)cc(C(=O)/C=C/c2ccc(Cl)cc2Cl)c1=O,4.6µM*,?,?,-91*,-29%
COc1ccc(NS(=O)(=O)c2ccc(O)c(NC(=O)c3cc4c(C)nn(-c5ccc(F)cc5)c4s3)c2)cc1,8.2µM*,?,?,?,22µM*
CC(=O)c1cccc(NC(=O)c2cc(=O)c3ccccc3o2)c1,-1%,-13%,15%,16,6%
O=C(NNC(=O)c1cc(S(=O)(=O)N2CCOCC2)ccc1Cl)c1ccc(F)cc1,nt,nt,nt,19,nt
COc1cc(C(=O)NCc2cccs2)ccc1OCc1c(C)noc1C,10%,-23%,nt,-1,nt
O=C(Nc1ccc(F)cc1)c1nc2c(nnn2Cc2cccc3ccccc23)c(=O)[nH]1,?,-7%,19%,-98*,0%
Cc1ccc(NS(=O)(=O)c2cc(-c3n[nH]c(=O)c4ccccc34)ccc2C)cc1,?,23µM*,?,-3,-6%
CCc1ccc(/C=N/NC(=O)c2ccccn2)cc1,-6%,-1%,10µM*,-28,?
O=C(NC(=S)Nc1ccc(CN2CCOCC2)cc1)c1ccc([N+](=O)[O-])cc1Cl,4%,9%,7.9µM*,1,?
SMILES,MCF10A rereplic,SW480 rereplic,RORg inh,IL-1B inflam inh,VP16 counter
CC(C)CCNC(=O)c1ccc2c(c1)N(C)C(=O)c1ccccc1S2,?,16%,23%,-50*,0%
N#C/C(=C(/O)c1cccs1)c1nc2ccccc2[nH]1,18µM*,16µM*,?,58,?
CN(C)CCCNC(=O)c1ccc(-c2cc3nc(NCc4cccnc4)n(C)c(=O)c3s2)cc1,nt,nt,nt,-4,nt
Cc1nnc(SCc2nc(N)nc(Nc3ccccc3)n2)s1,-180%[0.0737 µM],-11%,?,-20,-8%
CCN(C(=O)CCS(=O)(=O)c1cccc2nonc12)c1ccc(F)cc1,12%,27%,8%,10,-12%
O=C(Nc1c2ccccc2nc2ccccc12)C(Cl)(Cl)Cl,13µM*,?,?,?,?
COc1ccc(NC(=S)N/N=C2/CCCc3c(C)cc(C)cc32)cc1,-4%,1%,2.8µM*,22,?
CCOc1ccc(N(C)S(=O)(=O)c2ccc(C)c(C(=O)Nc3nnc(C4CC4)s3)c2)cc1,8%,-2%,nt,-3,nt
CN(C)CCCNc1nc2cc(-c3ccc(F)cc3)sc2c(=O)n1C,nt,nt,nt,-15,nt
Oc1ccc(/C=C/c2ccc3ccccc3n2)cc1,?,18µM*,7.9µM*,-16,11µM*
C[C@@H]1CN([C@@H](C)CO)C(=O)c2cc(C3=CCCCC3)cnc2O[C@H]1CN(C)C(=O)Nc1cccc(F)c1,nt,nt,nt,-9,nt
CC1(C(=O)Nc2ccc3c(c2)OCCO3)CCN1C(=O)Cc1ccc(-c2ccccc2)cc1 (configuration not stated),nt,nt,nt,10,nt
O=C(CCCN1C(=O)/C(=C/c2ccccc2Cl)SC1=S)N1CCCC1,?,?,8.9µM*,-66*,-2%
COc1ccccc1N1CCN(CCCNC(=O)Nc2ccccc2C)CC1,2%,-9%,6%,-13,-2%
FC(F)(F)c1ccc(Cl)c(-n2c(Cc3cccs3)n[nH]c2=S)c1,-5%,-14%,?,4,5%
COc1ccc2c(c1)C(=O)[C@@H](OC(=O)NC1CCCC1)[C@H](c1ccc(OC)c(Br)c1)O2,nt,nt,-25%,nt,-4%
CCNC(=S)N1CCN=C1Nc1nc(C)cc(C)n1,-4%,-4%,18µM*,-8,9%
COc1cccc(C(=O)NC2CC3CCCC(C2)N3CC(=O)Nc2ccccc2C(F)(F)F)c1 (configuration not stated),?,16µM*,130%,-16,-17%
CCOC(=O)c1ccc(N2C(=O)C(CC(=O)NC)N(CCc3ccc(OC)c(OC)c3)C2=S)cc1 (configuration not stated),21µM*,7%[1.84 µM],?,?,?
COc1ccc(C2C3=C(COC3=O)Oc3cc4c(cc32)OCO4)cc1OC (configuration not stated),2.3µM*,5.8µM*,nt,9,nt
Cc1cccc(NC(=O)c2nc[nH]c2C(=O)N[C@@H](CCCCNC(=O)OC(C)(C)C)C(=O)OC(C)(C)C)c1,?,5%,6.3µM*,-19,16µM*
CCn1c(CSc2nc3ccccc3s2)nnc1SCC(=O)c1ccc(Cl)cc1,?,?,-34%,-21,-11%
